Data published in PubChem BioAssay (EPA / NIEHS).
Records with an inconclusive call do not appear. Active and inactive are the calls of the source. The calls were made as follows, unless noted: active = hit-call score of the fitted dose curve at least 0.9, where 1 is the maximum; inactive = score below 0.9.

How the values were obtained:
[1] = target: Nuclear respiratory factor 1 (Homo sapiens) (UniProt Q16656); assay: ATG_NRF1_CIS: Attagene CIS-FACTORIAL HepG2 Assay for human Nuclear Respiratory Factor 1 (NRF1) Orphan Gene (AID 2282987); conditions: HepG2 NRF1 cis-element reporter, Attagene multiplex; actives raise or lower the signal
Sequence of Nuclear respiratory factor 1 (Homo sapiens) (Q16656 whole entry, looked up): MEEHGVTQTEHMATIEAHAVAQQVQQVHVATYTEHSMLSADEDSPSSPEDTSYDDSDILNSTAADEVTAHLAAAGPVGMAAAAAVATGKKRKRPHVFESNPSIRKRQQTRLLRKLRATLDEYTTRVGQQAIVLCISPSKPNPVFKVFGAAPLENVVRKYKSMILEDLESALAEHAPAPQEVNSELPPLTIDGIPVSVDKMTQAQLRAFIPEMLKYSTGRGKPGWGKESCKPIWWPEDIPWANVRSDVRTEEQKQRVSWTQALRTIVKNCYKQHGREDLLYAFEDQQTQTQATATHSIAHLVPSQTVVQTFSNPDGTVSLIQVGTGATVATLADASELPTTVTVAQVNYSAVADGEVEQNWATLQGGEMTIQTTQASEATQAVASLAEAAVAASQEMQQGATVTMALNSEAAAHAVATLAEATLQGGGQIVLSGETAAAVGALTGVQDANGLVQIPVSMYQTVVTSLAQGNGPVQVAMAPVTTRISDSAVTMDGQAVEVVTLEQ
How it was run: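 Human hepatoma HepG2 cells carrying transfected promoter-regulated reporter units were incubated with test chemicals for 24 h. Reporter transcripts were measured by RT-PCR plus capillary electrophoresis, and endpoints derived by bidirectional fitting with DMSO as baseline.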

[2] = ATG_NFI_CIS: Attagene CIS-FACTORIAL HepG2 Assay for human Nuclear Factor I (NFI) (AID 2282989); conditions: HepG2 cis-regulatory reporter, NFI response element transcription; actives raise or lower the signal
How it was run: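 Endogenous TF activity in HepG2 cells transiently transfected with cis-element-driven multiplexed reporter units, read 24 h after dosing. Reporter mRNA quantified by RT-PCR, 6-FAM labelling, HpaI digestion and capillary electrophoresis; bidirectional fit versus DMSO.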

[3] = target: Myc proto-oncogene protein (Homo sapiens) (UniProt P01106); assay: ATG_Myc_CIS: Attagene CIS-FACTORIAL HepG2 Assay for human Myelocytomatosis (Myc) Proto-Oncogene Transcription Factor (AID 2282990); conditions: HepG2, Attagene cis-reporter transcription factor activity; actives raise or lower the signal
Sequence of Myc proto-oncogene protein (Homo sapiens) (P01106 whole entry, looked up): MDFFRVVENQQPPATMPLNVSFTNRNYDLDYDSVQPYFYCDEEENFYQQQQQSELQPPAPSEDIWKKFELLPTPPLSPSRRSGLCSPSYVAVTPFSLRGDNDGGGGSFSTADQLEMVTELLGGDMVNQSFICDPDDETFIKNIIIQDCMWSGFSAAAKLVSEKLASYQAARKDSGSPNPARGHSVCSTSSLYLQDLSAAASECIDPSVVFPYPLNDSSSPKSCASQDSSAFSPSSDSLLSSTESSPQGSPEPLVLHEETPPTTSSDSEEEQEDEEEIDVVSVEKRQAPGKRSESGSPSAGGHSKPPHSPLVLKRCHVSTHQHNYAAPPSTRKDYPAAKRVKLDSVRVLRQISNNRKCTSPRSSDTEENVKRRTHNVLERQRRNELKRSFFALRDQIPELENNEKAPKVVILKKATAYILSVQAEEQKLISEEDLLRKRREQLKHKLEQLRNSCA
How it was run: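 Multiplexed cis-reporter transcription in HepG2 cells after 24 h chemical treatment. Reporter mRNA measured by RT-PCR and capillary electrophoresis fluorescence; activity fitted bidirectionally against DMSO control.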

[4] = ATG_NF_kB_CIS: Attagene CIS-FACTORIAL HepG2 Assay for human Nuclear Factor Kappa B (NF-kB) (AID 2282991); conditions: HepG2 Attagene cis-factorial NF-kB reporter mRNA; actives raise or lower the signal
How it was run: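 Multiplexed cis-reporter assay in transiently transfected HepG2. 24 h treatment; RNA isolated, RT-PCR, labelled fragments resolved by CE. DMSO baseline.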

[5] = ATG_NRF2_ARE_CIS: Attagene CIS-FACTORIAL HepG2 Assay for human Nuclear Factor Erythroid 2 Related Factor 2 (NFR2) response to Antioxidant Response Elements (ARE) (AID 2282992); conditions: HepG2 Attagene ARE/NRF2 reporter, transcription factor activity; actives raise or lower the signal
How it was run: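 Transient MRTU transfection of HepG2; 24 h compound exposure; TriZol RNA, RT with oligo(dT), PCR, 6-FAM primer extension, HpaI cut, CE. Bidirectional fit vs DMSO.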

[6] = ATG_Oct_MLP_CIS: Attagene CIS-FACTORIAL HepG2 Assay for human Octamer-Binding Transcription Factor (Oct) (AID 2282993); conditions: HepG2 Attagene cis-factorial Oct reporter, mRNA; actives raise or lower the signal
How it was run: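 HepG2 cells transiently transfected with cis-element-driven reporter transcription units (endogenous TF activity); 24 h compound exposure. Reporter mRNA quantified by RT-PCR, 6-FAM labelling, HpaI digestion and capillary electrophoresis; bidirectional fit versus DMSO baseline.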

[7] = target: Cellular tumor antigen p53 (Homo sapiens) (UniProt P04637); assay: ATG_p53_CIS: Attagene CIS-FACTORIAL HepG2 Assay for human p53 Transcription Factor (AID 2282994); conditions: HepG2 p53 cis-element reporter, Attagene mRNA; actives raise or lower the signal
Sequence of Cellular tumor antigen p53 (Homo sapiens) (P04637 whole entry, looked up): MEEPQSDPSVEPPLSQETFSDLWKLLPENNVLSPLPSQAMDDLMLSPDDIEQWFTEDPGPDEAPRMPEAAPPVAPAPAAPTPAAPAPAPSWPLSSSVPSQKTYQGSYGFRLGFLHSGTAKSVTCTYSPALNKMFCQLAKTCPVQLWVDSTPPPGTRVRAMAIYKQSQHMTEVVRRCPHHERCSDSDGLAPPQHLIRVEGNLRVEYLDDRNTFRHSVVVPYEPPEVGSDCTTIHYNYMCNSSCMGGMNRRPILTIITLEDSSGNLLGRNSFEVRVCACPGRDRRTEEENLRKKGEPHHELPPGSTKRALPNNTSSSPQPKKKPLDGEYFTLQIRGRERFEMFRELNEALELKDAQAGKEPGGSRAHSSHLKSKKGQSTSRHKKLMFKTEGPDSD
How it was run: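 HepG2, transient MRTU transfection (cis promoter elements, endogenous TFs); 24 h dosing; RNA isolation, RT-PCR, 6-FAM primer extension, HpaI digest, CE fluorescence; bidirectional fit vs DMSO.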

[8] = BSK_3C_TissueFactor: BioMAP Diversity Plus: 3C Assay for Tissue Factor Biomarker Activity (AID 2282997); conditions: BioMAP 3C HUVEC, tissue factor biomarker readout; actives raise or lower the signal
How it was run: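 ELISA read-out of Tissue Factor levels on human umbilical vein endothelium collected 24 h after chemical dosing. Gain or loss of signal was fitted relative to DMSO.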

[9] = BSK_3C_uPAR: BioMAP Diversity Plus: 3C Assay for Urokinase-type plasminogen activator receptor (uPAR) Biomarker Activity (AID 2282998); conditions: BioMAP 3C HUVEC, uPAR biomarker ELISA; actives raise or lower the signal
How it was run: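 Primary human umbilical vein endothelial cells, 3C system; surface uPAR measured by ELISA 24 h after dosing. Cytotoxicity via SRB total protein in parallel cultures; bidirectional fit against DMSO.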

[10] = BSK_3C_VCAM1: BioMAP Diversity Plus: 3C Assay for Vascular cell adhesion molecule 1 (VCAM1) Biomarker Activity (AID 2282999); conditions: BioMAP 3C HUVEC, VCAM1 ELISA, cytokine-stimulated; actives raise or lower the signal
How it was run: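 Human umbilical vein endothelial cells were dosed with compound for 24 h, after which cell-surface VCAM-1 was quantified by ELISA. Bidirectional curve fitting used DMSO as negative control and activity baseline.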

[11] = target: human Peroxisome Proliferator-activated Receptor delta (PPARd), PPARD (gene 5467) (UniProt Q03181); assay: ATG_PPARd_TRANS: Attagene TRANS-FACTORIAL HepG2 Assay for human Peroxisome Proliferator-activated Receptor delta (PPARd) (AID 2283002; active = hit-call score of the fitted dose curve at least 0.9, where 1 is the maximum)
Sequence of human Peroxisome Proliferator-activated Receptor delta (PPARd), PPARD (gene 5467) (Q03181 whole entry, looked up, the tested form may be a part): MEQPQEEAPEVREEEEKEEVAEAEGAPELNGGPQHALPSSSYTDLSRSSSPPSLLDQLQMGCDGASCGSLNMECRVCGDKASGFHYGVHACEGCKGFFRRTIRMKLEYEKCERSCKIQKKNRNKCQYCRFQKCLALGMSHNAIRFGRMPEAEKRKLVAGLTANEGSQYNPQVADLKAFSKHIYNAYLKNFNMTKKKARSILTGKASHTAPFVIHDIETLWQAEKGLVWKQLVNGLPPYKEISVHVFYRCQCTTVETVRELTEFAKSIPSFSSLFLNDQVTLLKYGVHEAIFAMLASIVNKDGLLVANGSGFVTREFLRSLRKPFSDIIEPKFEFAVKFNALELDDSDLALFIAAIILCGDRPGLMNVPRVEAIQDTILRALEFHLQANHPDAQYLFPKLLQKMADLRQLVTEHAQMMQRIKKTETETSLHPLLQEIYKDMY
How it was run: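 Multiplexed trans-activation format: HepG2 liver cells expressing exogenous NR-Gal4 chimeras and GAL4-UAS reporters were exposed for 24 h. Reporter mRNA was detected by RT-PCR with capillary electrophoresis fluorescence; activity fitted as gain of signal relative to DMSO.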

[12] = read-out: Intercellular Adhesion Molecule 1 (ICAM1), ICAM1 (gene 3383); assay: BSK_3C_ICAM1: BioMAP Diversity Plus: 3C Assay for Intercellular Adhesion Molecule 1 (ICAM1) Biomarker Activity (AID 2283003); conditions: primary human endothelial cells (HUVEC); actives raise or lower the signal
How it was run: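 Human vascular endothelial primary cells, 3C conditions, 24 h treatment. ICAM-1 by ELISA.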

[13] = BSK_3C_Proliferation: Cell Proliferation Assessment in the BioMAP Diversity Plus: 3C Assay (AID 2283006); conditions: primary human endothelial cells (HUVEC);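 as to AC50: potency may reflect either rise or fall in cell number versus DMSO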
How it was run: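 Proliferation of human vascular endothelial primary cells after 48 h dosing, quantified as SRB-stained protein at 560 nm relative to DMSO.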

[14] = target: Peroxisome proliferator-activated receptor gamma (Homo sapiens) (UniProt P37231); assay: ATG_PPARg_TRANS: Attagene TRANS-FACTORIAL HepG2 Assay for human Peroxisome Proliferator-activated Receptor-gamma (PPARg) (AID 2283007; active = hit-call score of the fitted dose curve at least 0.9, where 1 is the maximum)
Sequence of Peroxisome proliferator-activated receptor gamma (Homo sapiens) (P37231 whole entry, looked up): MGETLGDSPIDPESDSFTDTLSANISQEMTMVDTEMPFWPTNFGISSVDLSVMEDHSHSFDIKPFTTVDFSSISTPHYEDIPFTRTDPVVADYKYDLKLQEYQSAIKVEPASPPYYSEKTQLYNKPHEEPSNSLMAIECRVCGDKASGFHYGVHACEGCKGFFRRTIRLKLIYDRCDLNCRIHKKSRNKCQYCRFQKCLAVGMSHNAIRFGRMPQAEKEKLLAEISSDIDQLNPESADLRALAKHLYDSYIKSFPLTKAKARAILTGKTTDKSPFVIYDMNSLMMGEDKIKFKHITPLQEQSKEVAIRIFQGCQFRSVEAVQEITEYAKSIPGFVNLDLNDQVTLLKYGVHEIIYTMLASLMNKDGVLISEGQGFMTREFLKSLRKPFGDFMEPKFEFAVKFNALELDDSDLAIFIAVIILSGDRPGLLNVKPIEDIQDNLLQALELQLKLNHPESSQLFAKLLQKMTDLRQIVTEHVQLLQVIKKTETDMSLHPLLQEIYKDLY
How it was run: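 Human hepatoma HepG2, transient MRTU transfection, 24 h treatment. mRNA reporter signal by RT-PCR plus capillary electrophoresis, fluorescence detection; fitted for increase over DMSO negative control.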

[15] = target: Nuclear receptor subfamily 1 group I member 2 (Homo sapiens) (UniProt O75469); assay: ATG_PXR_TRANS: Attagene TRANS-FACTORIAL HepG2 Assay for human Pregnane X Receptor (PXR) (AID 2283008; active = hit-call score of the fitted dose curve at least 0.9, where 1 is the maximum)
Sequence of Nuclear receptor subfamily 1 group I member 2 (Homo sapiens) (O75469 whole entry, looked up, the tested form may be a part): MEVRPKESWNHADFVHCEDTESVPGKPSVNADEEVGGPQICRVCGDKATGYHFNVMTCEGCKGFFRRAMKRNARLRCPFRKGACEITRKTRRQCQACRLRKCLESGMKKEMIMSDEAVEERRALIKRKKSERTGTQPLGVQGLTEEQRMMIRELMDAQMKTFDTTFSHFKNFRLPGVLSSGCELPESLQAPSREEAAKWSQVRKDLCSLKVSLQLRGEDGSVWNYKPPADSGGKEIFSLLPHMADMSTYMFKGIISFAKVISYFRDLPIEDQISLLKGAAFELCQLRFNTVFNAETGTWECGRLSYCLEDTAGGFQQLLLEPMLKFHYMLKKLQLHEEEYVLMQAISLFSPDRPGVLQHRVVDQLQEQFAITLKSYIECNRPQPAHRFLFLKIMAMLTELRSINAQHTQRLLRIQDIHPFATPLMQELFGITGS
How it was run: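 Read-out is fluorescence of labelled reporter cDNA fragments separated by capillary electrophoresis after RT-PCR and HpaI digestion. Source: HepG2 cells carrying PXR-GAL4/UAS reporter constructs, treated 24 h; activity fitted upward relative to DMSO.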

[16] = target: human Retinoic Acid Receptor gamma (RARg), RARG (gene 5916) (UniProt P13631); assay: ATG_RARg_TRANS: Attagene TRANS-FACTORIAL HepG2 Assay for human Retinoic Acid Receptor gamma (RARg) (AID 2283009; active = hit-call score of the fitted dose curve at least 0.9, where 1 is the maximum)
Sequence of human Retinoic Acid Receptor gamma (RARg), RARG (gene 5916) (P13631 whole entry, looked up, the tested form may be a part): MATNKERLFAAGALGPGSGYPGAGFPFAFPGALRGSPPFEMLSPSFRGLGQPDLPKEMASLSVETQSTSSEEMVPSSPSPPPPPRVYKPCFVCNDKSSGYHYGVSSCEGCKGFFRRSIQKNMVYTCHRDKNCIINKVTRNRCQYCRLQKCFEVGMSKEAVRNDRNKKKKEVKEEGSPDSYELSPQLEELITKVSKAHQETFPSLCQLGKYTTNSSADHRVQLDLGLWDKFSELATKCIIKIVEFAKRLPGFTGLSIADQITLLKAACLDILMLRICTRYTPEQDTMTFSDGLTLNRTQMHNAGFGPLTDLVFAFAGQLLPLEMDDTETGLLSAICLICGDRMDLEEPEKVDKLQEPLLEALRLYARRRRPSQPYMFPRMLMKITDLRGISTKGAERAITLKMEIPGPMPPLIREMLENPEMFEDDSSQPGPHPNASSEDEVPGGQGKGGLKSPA
How it was run: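 HepG2, RARg-GAL4 TRANS system, 24 h exposure; reporter mRNA by RT-PCR + CE fluorescence; increase over DMSO.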

[17] = target: human Peroxisome Proliferator-activated Receptor alpha (PPARa), PPARA (gene 5465) (UniProt Q07869); assay: ATG_PPARa_TRANS: Attagene TRANS-FACTORIAL HepG2 Assay for human Peroxisome Proliferator-activated Receptor alpha (PPARa) (AID 2283001; active = hit-call score of the fitted dose curve at least 0.9, where 1 is the maximum)
Sequence of human Peroxisome Proliferator-activated Receptor alpha (PPARa), PPARA (gene 5465) (Q07869 whole entry, looked up, the tested form may be a part): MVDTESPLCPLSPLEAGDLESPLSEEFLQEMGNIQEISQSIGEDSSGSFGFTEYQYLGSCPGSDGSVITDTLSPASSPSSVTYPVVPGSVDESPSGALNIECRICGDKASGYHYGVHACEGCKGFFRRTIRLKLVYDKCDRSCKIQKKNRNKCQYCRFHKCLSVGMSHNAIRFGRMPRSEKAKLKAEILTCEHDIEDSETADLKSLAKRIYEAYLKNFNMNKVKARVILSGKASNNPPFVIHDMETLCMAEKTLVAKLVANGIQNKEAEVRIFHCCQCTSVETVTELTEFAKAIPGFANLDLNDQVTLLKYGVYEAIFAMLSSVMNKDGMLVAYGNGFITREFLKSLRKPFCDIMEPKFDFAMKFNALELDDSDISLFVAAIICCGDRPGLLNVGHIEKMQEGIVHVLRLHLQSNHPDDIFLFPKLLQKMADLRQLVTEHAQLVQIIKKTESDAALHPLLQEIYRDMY
How it was run: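 HepG2 cells transiently transfected with multiplexed GAL4-UAS reporter units and chimeric NR-Gal4 constructs were dosed for 24 h. Reporter mRNA was measured by RT-PCR with fluorescent labelling and capillary electrophoresis; gain of signal fitted against DMSO.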

[18] = target: human Retinoic Acid Receptor beta (RARb), RARB (gene 5915) (UniProt P10826); assay: ATG_RARb_TRANS: Attagene TRANS-FACTORIAL HepG2 Assay for human Retinoic Acid Receptor beta (AID 2283004; active = hit-call score of the fitted dose curve at least 0.9, where 1 is the maximum)
Sequence of human Retinoic Acid Receptor beta (RARb), RARB (gene 5915) (P10826 whole entry, looked up): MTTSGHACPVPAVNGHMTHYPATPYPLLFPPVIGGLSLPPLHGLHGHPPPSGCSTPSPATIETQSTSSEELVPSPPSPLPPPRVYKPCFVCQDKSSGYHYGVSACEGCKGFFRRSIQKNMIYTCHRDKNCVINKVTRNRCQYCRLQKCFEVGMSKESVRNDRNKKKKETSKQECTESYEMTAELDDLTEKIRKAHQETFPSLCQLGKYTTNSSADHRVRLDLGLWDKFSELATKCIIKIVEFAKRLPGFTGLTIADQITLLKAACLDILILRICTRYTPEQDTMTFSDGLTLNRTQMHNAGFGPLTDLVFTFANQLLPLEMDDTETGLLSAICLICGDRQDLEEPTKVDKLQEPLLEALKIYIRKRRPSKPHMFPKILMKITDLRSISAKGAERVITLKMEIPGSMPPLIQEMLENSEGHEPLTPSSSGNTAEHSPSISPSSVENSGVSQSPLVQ
How it was run: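 Transient transfection of HepG2 with multiple reporter units → chemical dosing, 24 h → total RNA isolation → RT with oligo(dT) → reporter-specific PCR, 6-FAM primer extension, HpaI digest → capillary electrophoresis. Positive direction vs DMSO control.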

[19] = target: Retinoic acid receptor alpha (Homo sapiens) (UniProt P10276); assay: ATG_RARa_TRANS: Attagene TRANS-FACTORIAL HepG2 Assay for human Retinoic Acid Receptor alpha (RARa) (AID 2283005; active = hit-call score of the fitted dose curve at least 0.9, where 1 is the maximum)
Sequence of Retinoic acid receptor alpha (Homo sapiens) (P10276 whole entry, looked up, the tested form may be a part): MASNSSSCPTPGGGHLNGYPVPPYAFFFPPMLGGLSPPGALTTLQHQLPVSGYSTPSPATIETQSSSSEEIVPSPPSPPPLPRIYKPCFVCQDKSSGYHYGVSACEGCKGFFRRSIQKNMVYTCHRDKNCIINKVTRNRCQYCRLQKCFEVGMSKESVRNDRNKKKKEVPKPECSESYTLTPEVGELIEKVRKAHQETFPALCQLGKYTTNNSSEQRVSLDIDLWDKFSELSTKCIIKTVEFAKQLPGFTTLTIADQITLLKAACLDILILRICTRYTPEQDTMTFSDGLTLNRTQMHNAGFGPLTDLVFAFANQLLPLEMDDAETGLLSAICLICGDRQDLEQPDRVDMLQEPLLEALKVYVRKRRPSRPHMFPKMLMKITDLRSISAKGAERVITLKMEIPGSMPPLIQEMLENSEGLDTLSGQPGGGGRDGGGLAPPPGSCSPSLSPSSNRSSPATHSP
How it was run: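 HepG2 cells transiently transfected with multiple reporter units expressing chimeric RARα-GAL4 fusion, with GAL4-UAS-driven reporters. After 24 h compound exposure, reporter mRNA induction quantified by RT-PCR and capillary electrophoresis with fluorescent labeling; gain-of-signal fitted relative to DMSO control.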

Measured: AC50

CNCc1cc(F)ccc1Oc1ccc(Cl)c(Cl)c1
active: [8] 12.5 µM | [9] 30.9 µM | [13] 23.9 µM
not listed: [17] | [18] | [19]
inactive: all other assays above

Cc1cc(=O)[nH]c(=S)[nH]1
not listed: [14] | [15] | [16] | [17] | [18] | [19]
inactive: all other assays above

CCCCC(CC)COC(=O)CC(C(=O)OCC(CC)CCCC)S(=O)(=O)O (centres undefined)
active: [5] 11.1 µM | [8] 31.8 µM | [9] 31.1 µM | [10] 38.9 µM | [12] 31.5 µM | [13] 30.6 µM | [14] 7.56 µM | [15] 0.678 µM
inactive: all other assays above

OC[C@@H](O)[C@@H](O)[C@H](O)[C@H](O)CO
not listed: [11] | [14] | [18]
inactive: all other assays above
